Experimental data taken from PubChem BioAssay AID488922 (Johns Hopkins Ion Channel Center, 2010).
The whole screen tested about 310,000 compounds, of which about 3,800 (1.2%) were called active.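 The calls were made as follows: active = ratio B-score over 3 SD below the library mean, with starting fluorescence within 5 SD of its mean; inactive = the rest, inconclusive results apart.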 The full list was thinned out, with actives kept by preference.

Target: Potassium channel subfamily K member 9 (Homo sapiens) (UniProt Q9NPC2)
Sequence (Q9NPC2 whole entry, looked up): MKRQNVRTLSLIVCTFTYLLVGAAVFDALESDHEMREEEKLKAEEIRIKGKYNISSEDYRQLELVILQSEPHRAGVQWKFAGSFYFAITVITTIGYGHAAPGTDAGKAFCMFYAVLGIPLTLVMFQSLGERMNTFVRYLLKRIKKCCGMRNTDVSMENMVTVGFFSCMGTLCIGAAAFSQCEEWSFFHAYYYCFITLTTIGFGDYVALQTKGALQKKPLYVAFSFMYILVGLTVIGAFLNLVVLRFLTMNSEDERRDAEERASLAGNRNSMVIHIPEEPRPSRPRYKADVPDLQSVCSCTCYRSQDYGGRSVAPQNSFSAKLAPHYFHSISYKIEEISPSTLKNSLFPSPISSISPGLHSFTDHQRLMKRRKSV
Test: blockers of human TASK-3 (KCNK9) channel – HEK293 cells, thallium flux, primary screen (AID 488922);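 as to B-score: negative B-score means less thallium flux so channel inhibition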
Details: HEK293 KCNK9, FluxOR thallium flux fluorescence, at 10 µM; hits give low values

B-score, inactive:
Cc1nn(-c2ccccc2)c(Cl)c1/C=N/NC(=O)c1nn(C)cc1[N+](=O)[O-]
COC(=O)CCCC1=CC2=C(c3ccccc3)C(=O)C(C)(OC(=O)C3CCCC3)C(=O)C2=CN1c1ccc(OC)cc1 (configuration not stated)
CN(Cc1c(F)cccc1Cl)C(=O)CNC(=O)c1ccc2c(c1)OCO2
Cc1cc(CNCc2c(C(=O)N(C)Cc3ccccc3)nc3ccccn23)nn1C
Cc1cc(=O)oc2c1ccc1ccccc12
CCCCCCOC(=O)NCC(O)c1ccccc1 (configuration not stated)
Cc1ccc(C2CC(=O)NC(SCC(=O)OCc3ccccc3)=C2C#N)o1 (configuration not stated)
O=C(O)CCS(=O)(=O)c1ccc(-c2ccccc2)cc1
CCNC(=O)NC(=O)C(C)OC(=O)c1cc(S(=O)(=O)N2CCCCCC2)ccc1OC (configuration not stated)
O=C(Cn1nc([N+](=O)[O-])nc1Br)NC1CCCCC1
CCSc1nnc(-c2cc3c(s2)-c2ccccc2CC3)o1
CCNc1nc(-c2cc3ccccc3o2)cs1
Cc1ccccc1C(=O)Nc1ccccc1NC(=O)c1ccccc1C
O=C(NCc1cc(F)cc(C(F)(F)F)c1)C1CCC(=O)N(C2CCCC2)C1 (configuration not stated)
COc1ccc(CNC(=O)C2CCCC2)cc1
CC(C)(C)n1nnnc1C(c1ccc(F)cc1)N1CCN(Cc2ccc3c(c2)OCO3)CC1 (configuration not stated)
Cc1ccc(C2NC(C(=O)O)CS2)cc1 (configuration not stated)
Brc1ccc(-c2noc(-c3ccccc3)n2)o1
O=C(Nc1cccc(CCc2ccccn2)c1)c1ccc(Cl)cc1
COc1ccccc1NC(=O)C1=C(C)Nc2nc3ccccc3n2C1c1cccs1 (configuration not stated)
COc1ccc(/C=N/NC(=O)c2ccc3c(c2)OCCO3)c(OC)c1
O=C(Cc1ccc2c(c1)CCCC2)Nc1ccccc1Cl
Cc1ccc(S(=O)(=O)N2CCN(C(=O)c3ccc(-n4cncn4)c([N+](=O)[O-])c3)CC2)cc1
COc1cc(C(O)c2nc3ccccc3n2C)cc(OC)c1OC (configuration not stated)
COC(=O)c1cn(CC(=O)NCc2cccs2)c2ccccc12
CCOC(=O)N1CCN(C(=O)c2ccc3c(c2)N(Cc2ccc(C)cc2)CCS3)CC1
CC(=O)Nc1ccc(NC(=O)CN2C(=O)COc3ccc(S(=O)(=O)N4CCCCC4)cc32)cc1
C[n+]1cc(-c2ccccc2)oc1-c1ccccc1
COc1ccc(NC(=O)c2cc3nc(-c4ccccc4)cc(C)n3n2)cc1OC
OC(COCCC12CC3CC(CC(C3)C1)C2)CN1CCCCC1 (configuration not stated)
COc1ccc(C)cc1NC(=O)NCCCCc1ccccc1
COc1ccc(N2C(=O)c3ccccc3NC2c2ccc(OC)c(CN3CCOCC3)c2)cc1 (configuration not stated)
O=C1[C@H]2[C@@H](c3ccc(Cl)cc3)N3C(=O)N(c4cccc(F)c4)C(=O)[C@@]3(Cc3ccccc3)[C@H]2C(=O)N1C1CCCCC1
CSc1cccc(NC(=S)N(Cc2ccccc2)Cc2ccccn2)c1
COc1ccc(CNS(=O)(=O)c2ccc(NC(=O)N3CCCCC3)cc2)cc1
COc1ccccc1Cn1c(CO)nc2ccccc21
COc1ccc(-c2[nH]ncc2/C=N/NC(=O)c2cc(Br)ccc2O)c(OC)c1
CN1C(C(=O)NCc2ccco2)CC2Cn3c(nc4ccccc43)C21 (configuration not stated)
CC1Cc2ccccc2N1S(=O)(=O)c1ccc(Cl)nc1 (configuration not stated)
CC1CCCC(NC(=O)c2cccc(N3CCCC3=O)c2)C1C (configuration not stated)
CC(Sc1nc(-c2ccccc2)cc(C(F)(F)F)n1)C(=O)Nc1ccc2c(c1)OCO2 (configuration not stated)
O=C(Cc1csc(Nc2nc(=S)[nH]c3ccccc23)n1)NCCCN1CCN(c2cccc(Cl)c2)CC1
Cc1ccc(N2C(=O)C(NC(=O)c3c(F)cccc3F)(C(F)(F)F)C3=C2CC(C)(C)CC3=O)cc1 (configuration not stated)
Cc1cc(Cl)ccc1OCc1nc(-c2ccncc2)no1
CCCCN(CCCC)CC(O)Cn1c2ccccc2c(=O)c2ccccc21 (configuration not stated)
COc1cc(C(=S)N2CCOCC2)cc(OC)c1OC(=O)c1cc([N+](=O)[O-])cc([N+](=O)[O-])c1
CC1(c2ccccc2)CC(C)(C)N(C(=O)c2cc([N+](=O)[O-])cc([N+](=O)[O-])c2)c2ccccc21 (configuration not stated)
CC1CCC2(CC1)NC(=O)N(CC(=O)c1cccn1C)C2=O (configuration not stated)
O=C(COC(=O)c1cccc(Br)c1)Nc1cccc2c1C(=O)c1ccccc1C2=O
O=C(NC(=S)Nc1ccc2oc(=O)ccc2c1)c1ccc(-c2cccc(Cl)c2Cl)o1
CCN(CC(=O)NCC(=O)Nc1cccc(C)c1C)Cc1ccccc1
CCOC(=O)C(=Cc1ccccc1OC)C(=O)OCC
O=C(/C=C/Sc1ncn[nH]1)c1ccc(Cl)cc1
CC[C@]1(c2ccccc2OC)C(=O)N(C(=O)OC)N1C(=O)OC

B-score, active:
CCCOc1ccc2c3c(c(=O)oc2c1OCCC)CCC3 -13.7
CCC(C)n1c(-c2cc(OC)c(OC)c(OC)c2)nc2nc3ccccc3nc21 (configuration not stated) -15.1
Cc1ccc(C)c(NC(=O)CSc2nc3c(oc4ccccc43)c(=O)n2-c2ccccc2)c1 -7.91
COc1ccc(C2CC(c3cccs3)=Nc3ccccc3S2)cc1OC (configuration not stated) -8.55
c1ccc(C(c2ccccc2)N2CCN(Cc3nnnn3C3CCCCC3)CC2)cc1 -14.6
COc1ccc(C)cc1NC(=O)C(Sc1ccccc1)c1ccccc1 (configuration not stated) -8.19
CCCCCC(O)c1cccc(OCc2ccc3ccccc3n2)c1 (configuration not stated) -16.3
O=C(COc1ccc(Cl)cc1Cl)N/N=C/c1ccccn1 -9.19
Cc1ccc(NC(=O)c2cc([N+](=O)[O-])ccc2Cl)c(O)c1 -10.2
CCN(C(=O)COc1ccc(C(=O)c2ccccc2)cc1)c1ccccc1 -8.43
COc1ccccc1-c1n[nH]c2c1[C@H](C)CC[C@H]2C(C)C -6.66
Cc1c(C(=O)N2CCCc3ccccc32)sc2nc(-c3ccccc3)cn12 -6.69
Cc1ccc(C2=NN(C)c3nc4ccccc4n3C2)cc1 -8.17
